This is a sample that favours compounds with a hit; in the whole collection about 1.3% have one here.
PREPL inh – human PREPL enzyme inhibition; Q4J6C6; recombinant PREPL, fluorescence polarization activity-based probe; inhibition, % at 5.96 µM; 320,000 compounds, 0.68% hits; in the data active = inhibition above about 43%
PME-1 primary – PME-1 (human) inhibition; inhibition, % at 5.9 µM; recombinant PME-1, FP-Rh probe fluorescence polarization; 320,000 compounds, 0.53% hits; Q9Y570;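 active = inhibition above the campaign mean of all compounds plus 3 SD, cut at about 26% in these data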;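 also: competitive labeling of PME-1 active site by serine hydrolase directed probe; inhibitors block probe labeling so polarization falls and inhibition rises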
Target sequence (Q9Y570 whole entry, looked up): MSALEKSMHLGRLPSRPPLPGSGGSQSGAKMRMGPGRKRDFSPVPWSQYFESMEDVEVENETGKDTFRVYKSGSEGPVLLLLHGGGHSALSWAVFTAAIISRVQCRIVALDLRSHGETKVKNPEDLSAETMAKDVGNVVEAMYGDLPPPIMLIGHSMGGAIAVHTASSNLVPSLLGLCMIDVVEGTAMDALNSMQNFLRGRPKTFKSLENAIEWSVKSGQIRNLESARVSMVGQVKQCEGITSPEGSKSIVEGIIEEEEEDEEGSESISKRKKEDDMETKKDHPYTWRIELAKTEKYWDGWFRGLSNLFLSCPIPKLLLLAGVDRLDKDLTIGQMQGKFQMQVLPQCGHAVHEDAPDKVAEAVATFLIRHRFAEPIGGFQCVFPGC
Fam108B inh – blocks mouse Fam108B hydrolase in RBBP9 counter-screen | recombinant Fam108B, FP-Rh probe fluorescence polarization | inhibition, % at 9.51 µM | 300,000 compounds, 0.33% hits;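 active = inhibition above the screen mean inhibition plus 3 SD, computed separately per campaign, cut at about 18% in these data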;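 also: inhibitors lower polarization as less probe binds the enzyme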
LYPLA2 counter – blocks human lysophospholipase 2, a PME1 counter-screen; O95372; recombinant LYPLA2, FP-Rh probe fluorescence polarization; inhibition, % at 5.9 µM; 320,000 compounds, 0.38% hits;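 active = inhibition above the screen-wide mean plus 3 SD, limit set per campaign, cut at about 26% in these data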
LYPLA1 counter – counter-screen for PME1 inhibitors: inhibitors of human LYPLA1. O75608. recombinant LYPLA1, FP-Rh probe fluorescence polarization. inhibition, % at 5.9 µM. 320,000 compounds, 0.16% hits;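 active = inhibition above the mean of all tested compounds plus 3 SD, set per campaign, cut at about 14% in these data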;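 also: inhibitors block serine hydrolase probe labeling of LYPLA1 so polarization falls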
Target sequence (O75608 whole entry, looked up): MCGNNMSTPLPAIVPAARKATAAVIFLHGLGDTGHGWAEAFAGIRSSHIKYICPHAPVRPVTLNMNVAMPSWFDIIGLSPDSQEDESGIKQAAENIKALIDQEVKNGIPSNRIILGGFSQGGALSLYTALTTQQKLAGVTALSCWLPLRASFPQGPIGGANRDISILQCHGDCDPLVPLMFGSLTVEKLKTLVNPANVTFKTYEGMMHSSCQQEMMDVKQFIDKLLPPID
LYPLA2 conf – LYPLA2 (human) inhibition, confirmation counter-screen; recombinant LYPLA2, FP-Rh probe fluorescence polarization; 1,100 compounds, 72% hits; shares compounds with LYPLA2 counter; inhibition, % at 5.9 µM;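 active = mean inhibition across replicates above the hit cutoff set in the primary screen, cut at about 26% in these data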;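 also: blocked labeling of the enzyme by serine hydrolase FP-Rh probe lowers polarization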
LYPLA2 ABPP – blocks human acyl-protein thioesterase 2 in gel ABPP; AID 652029; shares compounds with LYPLA2 counter; 150 compounds, 30% hits; rhLYPLA2 in mouse brain proteome, gel ABPP FP-Rh; inhibition, % at 20 µM;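 active = inhibition of LYPLA2 enzyme probe labeling above about 50%, limit read from the data; inactive = inhibition below that limit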;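 also: loss of FP-Rh probe labeling of the LYPLA2 gel band measured as band density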
A number is an active result.

How did O=C1c2c(O)cc(O)cc2O[C@H](c2ccc(O)c(O)c2)[C@@H]1O do in these assays?
PREPL inh: inactive; PME-1 primary: inactive; Fam108B inh: inactive; LYPLA2 counter: 29.4; LYPLA1 counter: inactive; LYPLA2 conf: 39.4

How did O=C1N(Cc2cccnc2)C[C@@H]2C[C@@H](c3cccc(Oc4ccccc4)c3)N3CCC[C@@]123 do in these assays?
PREPL inh: inactive; PME-1 primary: inactive; Fam108B inh: inactive; LYPLA2 counter: 27.2; LYPLA1 counter: inactive; LYPLA2 conf: inactive

Results for O=S(=O)(NCCc1ccc(Cl)cc1)c1cccc2cccnc12 ?
PREPL inh: inactive; PME-1 primary: inactive; Fam108B inh: inactive; LYPLA2 counter: inactive; LYPLA1 counter: inactive

What do the screens show for `CCC(CC)Nc1ccc(C(CC(N)=O)NC(=O)Cc2cccc3ccccc23)cc1[N+](=O)[O-]` (centres undefined)?
PREPL inh: inactive; PME-1 primary: inactive; Fam108B inh: inactive; LYPLA2 counter: inactive; LYPLA1 counter: inactive

How did O=C(Cn1cnc2ccccc2c1=O)c1ccc(Br)cc1 do in these assays?
PREPL inh: inactive; PME-1 primary: inactive; Fam108B inh: inactive; LYPLA2 counter: 29; LYPLA1 counter: inactive; LYPLA2 conf: 42

What do the screens show for `CCc1nnc(NS(=O)(=O)c2ccc(N/C=C(\C=O)c3nc4cc(Cl)ccc4o3)cc2)s1`?
PREPL inh: inactive; PME-1 primary: inactive; Fam108B inh: inactive; LYPLA2 counter: 29.3; LYPLA1 counter: inactive; LYPLA2 conf: 42.6

Results for COc1ccc(C(=O)c2c(C)oc3ccc(O)c(CN4CCOCC4)c23)cc1 ?
PREPL inh: inactive; PME-1 primary: inactive; Fam108B inh: inactive; LYPLA2 counter: inactive; LYPLA1 counter: inactive

How did CCOc1ncccc1C(=O)OCC(=O)N1CCC(C)CC1 do in these assays?
PREPL inh: inactive

Results for O=C(NCC1CCN(c2ccc(S(=O)(=O)N3CCOCC3)cc2)CC1)c1cccc(Cl)c1 ?
PREPL inh: inactive; PME-1 primary: inactive; Fam108B inh: inactive; LYPLA2 counter: 31.7; LYPLA1 counter: inactive; LYPLA2 conf: 30.7

Results for CNC(=S)Nc1ccc(N2CCN(c3ccc(C(F)(F)F)cn3)CC2)nc1 ?
PREPL inh: inactive; PME-1 primary: inactive; Fam108B inh: inactive; LYPLA2 counter: 53.8; LYPLA1 counter: inactive; LYPLA2 conf: 64.8; LYPLA2 ABPP: inactive

How did CC(=O)Nc1ccc(C=NNc2ccc(S(=O)(=O)Nc3ccccc3C(=O)O)cc2[N+](=O)[O-])cc1 do in these assays?
PREPL inh: inactive

Results for Cc1ccc(S(=O)(=O)c2nc(-c3ccccc3)oc2N2CCC(C(N)=O)CC2)cc1 ?
PREPL inh: inactive; PME-1 primary: inactive; Fam108B inh: inactive; LYPLA2 counter: inactive; LYPLA1 counter: inactive

Results for Cc1nc2ccc([N+](=O)[O-])cc2c(=O)n1Cc1ccc(Br)cc1 ?
PREPL inh: inactive; PME-1 primary: inactive; Fam108B inh: inactive; LYPLA2 counter: inactive; LYPLA1 counter: inactive

How did CC(=O)c1ccc(N2CCN(C(=O)CCCn3c(=O)[nH]c4ccccc4c3=O)CC2)cc1 do in these assays?
PREPL inh: inactive; PME-1 primary: inactive; Fam108B inh: inactive; LYPLA2 counter: 53; LYPLA1 counter: inactive; LYPLA2 conf: 49

How did Cc1cc[n+](CC(=O)c2ccc3c(c2)OCCO3)cc1 do in these assays?
PREPL inh: inactive; PME-1 primary: inactive; Fam108B inh: inactive; LYPLA2 counter: inactive; LYPLA1 counter: inactive

Results for COc1ccc(OCC(=O)Nc2ccc(NC(=O)c3ccccc3Cl)c(OC)c2)cc1 ?
PREPL inh: inactive; PME-1 primary: inactive; Fam108B inh: inactive; LYPLA2 counter: 35.5; LYPLA1 counter: inactive; LYPLA2 conf: 34.1

How did CC12CCC(c3c(C(=O)N4CCOCC4)nn(-c4ccccc4)c31)C2(C)C (centres undefined) do in these assays?
PREPL inh: inactive; PME-1 primary: inactive; Fam108B inh: inactive; LYPLA2 counter: 27.6; LYPLA1 counter: inactive; LYPLA2 conf: inactive

How did O=C(CCc1ccccc1)NC(=S)Nc1cc(C(F)(F)F)ccc1N1CCOCC1 do in these assays?
PREPL inh: inactive; PME-1 primary: inactive; Fam108B inh: inactive; LYPLA2 counter: 30.9; LYPLA1 counter: inactive; LYPLA2 conf: inactive

Results for COc1ccc(OCC(=O)N/N=C2\CCCCc3ccccc32)cc1 ?
PREPL inh: inactive; PME-1 primary: inactive; Fam108B inh: inactive; LYPLA2 counter: inactive; LYPLA1 counter: inactive

Results for Cc1ccc(NC2=C(Cl)C(=O)OC2OC(=O)c2ccc(C)cc2)cc1 (centres undefined) ?
PREPL inh: inactive; PME-1 primary: inactive; Fam108B inh: inactive; LYPLA2 counter: 30; LYPLA1 counter: inactive; LYPLA2 conf: 38

Results for O=C(c1cc(COc2ccc(F)cc2F)on1)N1C[C@H]2CC[C@H]1C2 ?
PREPL inh: inactive; PME-1 primary: inactive; Fam108B inh: inactive; LYPLA2 counter: 27; LYPLA1 counter: inactive; LYPLA2 conf: inactive

What do the screens show for `CC(=O)N1CCN(S(=O)(=O)c2cccc(C(=O)NCc3ccc(F)cc3)c2)CC1`?
PREPL inh: inactive

What do the screens show for `CC(C)c1ccc(NC(=O)NCc2ccccn2)cc1`?
PREPL inh: inactive; PME-1 primary: inactive; Fam108B inh: inactive; LYPLA2 counter: 27.9; LYPLA1 counter: inactive; LYPLA2 conf: inactive

Results for CC1Cc2cc(S(=O)(=O)N3CCN(c4ccc(Cl)cc4)CC3)ccc2N1C(=O)C1CC1 (centres undefined) ?
PREPL inh: inactive; PME-1 primary: inactive; Fam108B inh: inactive; LYPLA2 counter: inactive; LYPLA1 counter: inactive

How did O=C(N/C(=C\c1ccc(Cl)cc1)C(=O)N1CCOCC1)c1ccco1 do in these assays?
PREPL inh: inactive; PME-1 primary: inactive; Fam108B inh: inactive; LYPLA2 counter: inactive; LYPLA1 counter: inactive

What do the screens show for `CCC(=O)c1ccc(OCCn2cnc3ccccc32)cc1`?
PREPL inh: inactive; PME-1 primary: inactive; Fam108B inh: inactive; LYPLA2 counter: inactive; LYPLA1 counter: inactive

What do the screens show for `O=C(Nc1ccccc1C(=O)O)c1cc(S(=O)(=O)Nc2ccccc2)ccc1Cl`?
PREPL inh: inactive; PME-1 primary: inactive; Fam108B inh: inactive; LYPLA2 counter: inactive; LYPLA1 counter: inactive

What do the screens show for `Cc1ccc(S(=O)(=O)Nc2cccc(-n3cnnn3)c2)cc1C(=O)O`?
PREPL inh: inactive; PME-1 primary: inactive; Fam108B inh: inactive; LYPLA2 counter: 33.0; LYPLA1 counter: inactive; LYPLA2 conf: inactive
